Most compounds without a hit are left out; they make up all but 3.6% or so of the library.
TRHR PAM: allosterically enhances the human TRH receptor | P34981 | TRHR cells, fluo-8 calcium fluorescence, EC20 TRH enhancement | enhancement, % at 2 µM | actives 0.66% (n = 360,000); in the data active = enhancement above about 30%
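Enhancer read-out: after compound pinning and an initial kinetic agonist-mode read, an EC20 of TRH (10 nM final) was injected and fluo-8 calcium signal (Ex 480/Em 530) followed at 1 s/cycle for 100 cycles in TRHR-expressing cells.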
D1 antagonist: antagonists of human D1 dopamine receptor; actives 3.2% (n = 360,000); activity change, negative = inhibition, % at 10 µM; HEK293 TREx D1 cells, calcium flux, dopamine EC80; active compounds read low; AID 504652; P21728; in the data active = activity change below about -30%
Target sequence (P21728 whole entry, looked up): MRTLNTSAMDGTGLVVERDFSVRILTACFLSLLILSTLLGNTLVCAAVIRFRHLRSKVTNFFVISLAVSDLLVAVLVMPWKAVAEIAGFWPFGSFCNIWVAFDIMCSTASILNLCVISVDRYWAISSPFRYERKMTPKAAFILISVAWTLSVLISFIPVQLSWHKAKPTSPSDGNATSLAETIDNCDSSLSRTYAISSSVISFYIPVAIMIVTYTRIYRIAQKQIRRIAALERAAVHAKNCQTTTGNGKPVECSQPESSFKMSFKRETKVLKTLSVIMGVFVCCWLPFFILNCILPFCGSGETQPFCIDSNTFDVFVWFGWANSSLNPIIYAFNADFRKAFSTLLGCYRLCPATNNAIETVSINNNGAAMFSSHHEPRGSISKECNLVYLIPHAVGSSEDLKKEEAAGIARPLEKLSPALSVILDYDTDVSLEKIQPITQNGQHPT
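After overnight tetracycline induction at 30 C, force-coupled D1 HEK293 cells took up a no-wash calcium dye at room temperature. Compounds were added and monitored 180 s, and the response to EC80 dopamine was then recorded.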
D1 potentiator: enhances dopamine response at the human D1 receptor; HEK293 TREx D1 cells, calcium flux, dopamine EC20 potentiation; actives 0.036% (n = 360,000); P21728; potentiation, % at 10 µM; in the data active = potentiation above about 30%
D1 ag: activates the human D1 dopamine receptor; activation, % at 2 µM; HEK293 T-REx D1 cells, calcium flux, agonist mode; actives 1% (n = 360,000); P21728; AID 504660
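Inducible HEK293 T-REx D1 cells, force-coupled to calcium signalling, were plated at 4000 cells/well with tetracycline and held overnight at 30 C. After no-wash calcium dye loading, compound-evoked calcium rise over 180 s flagged agonists.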
LDHA inh: blocks human lactate dehydrogenase A; P00338; AID 1347041; activity change, % (values are at about 110 or 230 µM); actives 0.15% (n = 480,000); purified LDHA, NADH/diaphorase-resazurin fluorescence; active compounds read low; in the data active = activity change below about -30%
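Human LDH5 (2 nM) was incubated with 0.06 mM NADH and 0.2 mM pyruvate for 5 min at room temperature in Tris pH 7.4. Remaining NADH was coupled through diaphorase/resazurin, and resorufin fluorescence was read at 0 and 20 min.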
TRHR agonist: agonists of human TRH receptor; TRHR cells, calcium flux fluo-8, FDSS agonist mode; actives 0.18% (n = 360,000); activation, % at 2 µM; P34981
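TRHR-expressing cells loaded with fluo-8 calcium dye; 23 nL library compound pin-transferred, kinetic FDSS fluorescence (Ex 480/Em 530) recorded about 180 s for agonist-induced calcium release, before a 10 nM TRH EC20 addition for potentiator mode.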
Numbers stand for hits; . = inactive; / = no result shown; ! = a repeat was not active. Rule as the data show it, unless noted: active = activation above about 30%; inactive = the rest.

SMILES | TRHR PAM | D1 antagonist | D1 potentiator | D1 ag | LDHA inh | TRHR agonist
CCn1c(SCC(=O)N2CCCCC2)nc2c([nH]c3ccccc32)c1=O | / | / | / | / | . | /
COc1cc(Cl)ccc1OCc1cc(C(=O)N2CCN(C)C(=O)[C@@H]2C)no1 | / | / | / | / | . | /
Cc1ccc(-c2nn(-c3ccccc3)cc2CSC(=N)N)cc1 | . | . | . | 51 | . | .
CCN(CC)C(=O)CSc1nc2ccsc2c(=O)n1C | / | / | / | / | . | /
COC(=O)c1cccc(NC(=O)N2CCc3[nH]cnc3C2c2ccc(F)c(Cl)c2)c1 (stereo not given) | / | / | / | / | . | /
CN(C)CCCN(C(=O)c1ccc2c(c1)CCCC2)c1nc2ccc(F)cc2s1 | . | . | . | . | . | .
COc1cccc(Nc2sc(C(=O)c3ccc4c(c3)OCO4)c(N)c2S(=O)(=O)c2ccccc2)c1 | . | . | . | . | . | .
CN(Cc1ccc(-c2ccc(Cl)cc2)o1)C(=O)CSc1nnc(C2CC2)n1Cc1ccco1 | / | / | / | / | . | /
O=C(Cn1c(=O)c2ccccc2n(CC(=O)Nc2ccc(F)cc2F)c1=O)NCCc1ccccc1 | . | . | . | . | . | .
CC(=O)N1CCCc2cc(S(=O)(=O)N3CCCC(C(=O)N4CCN(c5ccccc5F)CC4)C3)ccc21 (stereo not given) | . | -39 | . | . | . | .
CC1=C(C(=O)OC2CCCC2)C(c2ccc(F)cc2F)CC(=O)N1 (stereo not given) | . | -32.6 | . | . | . | .
O=C(Cn1nc(-c2ccc(Cl)cc2)ccc1=O)N1CCN(c2ccccc2)CC1 | 32 | . | . | . | . | .
Cc1cccc(NC(=O)CSc2nnc(-c3ccco3)o2)c1C | . | . | . | . | . | .
O=C(Nc1cccc(Cl)c1)Nc1cnccn1 | . | -45 | . | . | . | .
CCCn1nnnc1SCC(=O)NC1CCCC1 | . | . | . | . | . | .
CCOc1ccc(C(=O)C(C)OC(=O)c2nc(Cl)ccc2Cl)cc1 (stereo not given) | . | . | . | 35.2 | . | .
COc1cc2cc(C(=O)O)n(C)c2c(OC)c1OC | . | -36.8 | . | . | . | .
CC(C)(C)c1ccc(C(=O)NCC(=O)N/N=C/c2ccccc2OCC(=O)O)cc1 | . | . | . | . | . | .
CCOc1ccc(C(C)NC(=S)NCc2ccc(F)cc2)cc1 (stereo not given) | . | . | . | 58.6 | . | .
O=C(c1ccc(S(=O)(=O)Nc2ccccc2)cc1)N1CCCC(C(F)(F)F)C1 (stereo not given) | . | . | . | 51 | . | .
CC(C)N(Cc1nc2ccccc2[nH]1)C(C)C | . | -33.9 | . | . | . | .
NS(=O)(=O)c1ccc(CCNC(=O)c2cc(=O)[nH]c3ccccc23)cc1 | . | . | . | . | . | .
COc1cc(NC(=O)COc2cc(C)cc3oc(=O)cc(C)c23)cc(OC)c1 | / | / | / | / | . | /
O=C(O)Cn1c(SCCOc2ccccc2)nc2ccccc21 | . | . | . | . | . | .
Clc1ccc(CN2C3=NCCN3c3ccccc32)cc1Cl | . | . | . | 34.6 | . | .
SMILES | TRHR PAM | D1 antagonist | D1 potentiator | D1 ag | LDHA inh | TRHR agonist
C=CCNc1nc(-c2cc(C)n(-c3cc(C)on3)c2C)cs1 | / | / | / | / | . | /
COc1cccc(C(=O)Oc2c(Br)cc(Br)cc2/C=N/NC(=O)c2cc(C)[nH]n2)c1 | . | -32 | . | . | . | .
CC(C)NCC(O)c1ccc(NS(C)(=O)=O)cc1 (stereo not given) | . | . | . | . | . | .
O=C(/C(=C\c1ccc(-c2ccccc2Cl)o1)c1nc2ccccc2o1)c1ccccc1 | / | / | / | / | . | /
CCc1nnc(NC(=O)C(C)N2C(=O)C3C4C=CC(C4)C3C2=O)s1 (stereo not given) | . | -43 | . | . | . | .
Cc1ccc(NC(=O)c2oc3ccc(S(=O)(=O)N4CCCCC4)cc3c2C)cc1C | . | -31 | . | . | . | .
Cc1ccc(NC(=S)NCc2ccc(F)cc2)c(C)c1 | . | . | . | . | . | .
O=C(/C=C/c1ccc(N2CCC(c3ccccc3)=N2)cc1)c1ccccc1 | . | . | . | 138 | . | 57
Cn1c(=O)c2c(ncn2CC(O)c2ccccc2)n(C)c1=O (stereo not given) | / | / | / | / | . | /
N#Cc1ccc(OCc2cc(Cl)c3c(c2)OCCO3)cc1 | / | / | / | / | . | /
Cc1cc(C)c2c(C)c(C(=O)NCc3ccncc3)oc2c1 | . | -44 | . | . | . | .
CC(C)CC(NC(=O)COc1cccc2ccccc12)C(=O)O (stereo not given) | / | / | / | / | . | /
CC(=O)c1c[nH]c(C(=O)NC(C)c2ccccc2F)c1 (stereo not given) | / | / | / | / | . | /
CCOc1ccccc1C(=O)NC1CCN(Cc2ccccc2)CC1 | . | -31 | . | . | . | .
O=C1C2CCCCN2C(=O)N1CCN1CCN(c2ccc([N+](=O)[O-])cc2)CC1 (stereo not given) | . | -32.7 | . | . | . | .
O=C(Nc1ccccc1Cl)Nc1ccccc1Cl | . | . | . | . | . | .
O=C(COC(=O)c1ccccc1O)NCCCc1ccccc1 | . | -34 | . | . | . | .
Cc1ccc(NC(=S)N(CCN(C)C)Cc2cccs2)cc1 | . | -36.3 | . | . | . | .
CC(=O)Nc1ccc(OCC(O)CN2CCN(Cc3ccccc3)CC2)cc1 (stereo not given) | . | . | . | . | . | .
CN(C)S(=O)(=O)c1cc(NC(=O)Cn2ccsc2=N)ccc1Cl | . | -30 | . | . | . | .
Cc1sc(N)c(C#N)c1-c1ccc(CC(C)C)cc1 | / | / | / | / | . | /
CCN(CCN(C)C)C(=O)Cn1ncc2c1-c1cc(C)ccc1OC2 | . | -33 | . | . | . | .
O=C(CSc1nccn1-c1cccc(C(F)(F)F)c1)Nc1ccc2c(c1)OCO2 | / | / | / | / | . | /
Cc1ccc(CSCCNC(=O)c2ccc(N(C)S(=O)(=O)c3ccccc3)cc2)cc1 | . | . | . | . | . | .
O=C(O)c1c(C(=O)N2N=C3/C(=C/c4ccccc4)CCCC3C2c2ccccc2)cccc1[N+](=O)[O-] (stereo not given) | . | . | . | . | . | .
SMILES | TRHR PAM | D1 antagonist | D1 potentiator | D1 ag | LDHA inh | TRHR agonist
Cc1c(C(=O)OC(C)C#N)oc2c1ccc1ccccc12 (stereo not given) | / | / | / | / | . | /
O=C(Nc1nccs1)c1ccc2c(c1)C(=O)N(Cc1cccnc1)C2=O | . | . | . | . | . | .
COc1ccc(Nc2cc(C(=O)NCCCN3CCN(c4ccccc4F)CC3)c3ccccc3n2)c(OC)c1 | . | -42 | . | . | . | .
COc1ccccc1NC(=S)N(Cc1ccccc1)Cc1cccs1 | . | -54 | . | . | . | .
CCCCCCc1cc2cc(C(=O)NCc3ccccc3)c(=N)oc2cc1O | . | . | . | . | . | .
CCCCSC1=N/C(=C/c2ccsc2)C(=O)N1c1ccccc1 | . | -44.9 | . | . | . | .
O=S1(=O)N=C(N=Nc2c(O)[nH]c3ccccc23)c2ccccc21 | . | -34 | . | . | . | .
CC1CCN(c2nc(-c3cccnc3)nc3scc(-c4ccccc4)c23)CC1 | 41 | . | . | . | . | .
